The record followed here is PubChem BioAssay AID652065 (The Scripps Research Institute Molecular Screening Center, 2013).

About 3,000 (70%) of roughly 4,300 compounds were called active. So high a share suggests a set chosen from earlier hits. A selection follows. A number with no mark means an inactive call.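 How the source made its calls: active means inhibition above a per-plate cutoff, the mean inhibition of sample wells plus 3 SD (cut at about 35% in these data); inactive means the rest.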

This assay is described as follows: small molecules binding CAG repeat RNA – biochemical, fluorescence, confirmation (AID 652065).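 Further: loss of TO-PRO-1 fluorescence as compound displaces dye from 1x1 AA loop RNA; 0% = DMSO only wells and 100% = 100 µM mitoxantrone.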 The conditions noted are these: r(CAG) RNA repeat, TO-PRO-1 dye displacement fluorescence; at 3 µM; active compounds read high.
As a reminder, the inhibition is the percentage by which the read-out fell short of the control. Take `Cc1sc2nc(SCC(=O)c3ccc(O)c(O)c3)n(Cc3ccco3)c(=O)c2c1C`: the inhibition was 64.2% (active).
With `CCc1ccc(OC(C)C(=O)Nc2ccc(S(=O)(=O)Nc3cc(C)on3)cc2)cc1` (stereo not drawn), the inhibition was 26.1%.
As for `COc1cccc2sc(NNC(=O)c3nc4ccccc4s3)nc12`, the inhibition was 85% (active).
Next, `O=C(Nc1ccccc1)Nc1nnc(COc2ccccc2F)s1`: 42.2% (active); `COc1ccc(COC(=O)NC(C(=O)O)c2ccccc2)cc1` (stereo not drawn): 2.31%.
Next, `Cc1cc(/C=C2/C(=N)N3C(=NC2=O)SN=C3S(C)(=O)=O)c(C)n1-c1ccccc1`: 81.7% (active).
`O=C(CCc1ccccc1Cl)Nc1ccc(S(=O)(=O)Nc2nccs2)cc1`: the inhibition is 39.1% (active).
Under `CN1CCN(S(=O)(=O)c2cccc(C(=O)Nc3sccc3C#N)c2)CC1` stands 24.8%; under `N#Cc1c(-c2ccccc2)nc(SCc2cccc(C(F)(F)F)c2)[nH]c1=O`, 80.3% (active).
With `COc1cc(OC)c(S(=O)(=O)Nc2ccccc2C(=O)O)cc1S(=O)(=O)Nc1ccccc1C(=O)O`, the inhibition is 39.9% (active).
Next, `COc1ccc(-c2cc(=O)oc3cc(OCC(=O)N[C@@H](Cc4c[nH]c5ccccc45)C(=O)O)ccc23)cc1`: 65.3% (active); `Cc1ccccc1OCC(=O)Nc1nnc(S(=O)(=O)N2CCCC2)s1`: 33.1%; `Cc1ccc(-n2c(SCC(=O)Nc3ccc(S(=O)(=O)Nc4nccs4)cc3)nnc2-c2ccncc2)cc1`: 67.3% (active).
For the compound `O=C(O)c1ccc(NN=CC2=C(N3CCOCC3)/C(=C/c3ccccc3)CC2)cc1`, the inhibition was 70.3% (active).
Next, `O=C(COc1ccccc1Cl)Nc1ccc(C(=O)c2ccc(C(=O)O)cc2)cc1`: 27.3%.
Take `Cc1ccc(/C=C/C(=O)Nc2ccc([N+](=O)[O-])c(NC(=O)/C=C/c3ccc(C)o3)c2)o1`: the inhibition was 47.7% (active).
Next, `Cc1ccc([C@@H]2CC=C(C(=O)O)[C@H](c3cccc(Cl)c3)N2S(=O)(=O)c2ccc(C)cc2)cc1`: 80.4% (active).
Next, `CC1(C(=O)NS(=O)(=O)Cc2cccc(Cl)c2)CCN1C(=O)Cc1ccc(Cl)cc1Cl` (stereo not drawn): 78.9% (active); `Cc1nnc(SC(C(=O)Nc2cc(Cl)cc(Cl)c2)c2ccccc2)[nH]c1=O` (stereo not drawn): 64.1% (active); `Cc1nnc(NC(=O)Nc2ccc(Cl)c(Cl)c2)s1`: 24.5%.
As to `NC(c1csc(NC(=O)Nc2cccc(C(F)(F)F)c2)n1)C1CCCCC1` (stereo not drawn), the inhibition is 24.4%.
Under `Cc1ccc(S(=O)(=O)Nc2nc3ccccc3s2)cc1[N+](=O)[O-]` stands 29.7%; under `Cc1ccc(NC(=O)CSc2sc3c(O)cc(=O)[nH]c3c2C#N)cc1C`, 27.9%.
As to `Cc1ccc(-n2c(SCC(=O)Nc3ccc(S(=O)(=O)Nc4nccs4)cc3)nnc2-c2cccnc2)cc1`, the inhibition was 58.8% (active).
Take `COc1ccc(OC)c(NC(=O)CSc2nc(-c3ccccc3)cc(=O)[nH]2)c1`: the inhibition was 24.5%.
In the case of `O=C(Nc1nnc(-c2ccccc2)o1)c1cc(-c2cccs2)nc2ccccc12`, the inhibition was 68.2% (active).
Consider `Cc1ccc(OCCC(=O)Nc2ccc(S(=O)(=O)Nc3nccs3)cc2)cc1`, for which the inhibition was 35% (active).
Under `COc1cccc(-c2coc3cc4oc(=O)c(CC(=O)O)c(C)c4cc23)c1` stands 42.7% (active); under `O=C(O)c1cccc(NC(=O)c2cc(-c3cccc(Cl)c3)nc3ccccc23)c1`, 46.1% (active).
Next, `O=[N+]([O-])c1cc(Cl)cc(/C=N/NC(=S)Nc2cc(S(=O)(=O)N3CCOCC3)ccc2Cl)c1O`: 95.4% (active).
As for `NS(=O)(=O)c1ccc(NC2=CC(c3ccc(F)cc3)N(c3ccc(S(N)(=O)=O)cc3)C2=O)cc1` (stereo not drawn), the inhibition is 12.6%.
Regarding `O=C(N/N=C/c1c(Cl)[nH]c2ccccc12)c1sc2ccccc2c1Cl`, the inhibition was 22.9%.
With `Cc1ccc(Cn2c(SCC(=O)N/N=C/c3ccccc3OCC(=O)O)nc3ccccc32)cc1`, the inhibition is 65.5% (active).
Under `CC(=O)Nc1ccc(C(=O)Nc2nc(-c3cc(C)n(Cc4ccccc4)c3C)cs2)cc1` stands 20.6%; under `COC(=O)c1c(NC(=O)C2CC(C)=C(C)CC2C(=O)O)sc2c1CCCCC2` (stereo not drawn), 66.4% (active).
Next, `C=CCSc1nsc(NC(=O)Nc2cccc(C(C)=O)c2)n1`: 34.4%; `COc1ccc(S(=O)(=O)NC(=O)C2(C)CCN2C(=O)c2ccccc2CCc2ccccc2)cc1` (stereo not drawn): 34%; `O=C1/C(=C/c2ccc(F)cc2)SC(=S)N1NS(=O)(=O)c1ccccc1`: 53.6% (active).
Under `Cc1cc2nc(-c3ccco3)c(Cc3cccc(F)c3)n2c(C)c1Br` stands 30.1%; under `CSc1ccc(C=Nn2c(-c3ccc(F)cc3)n[nH]c2=S)cc1`, 41.7% (active); under `O=C(Nc1cccc(Cl)c1)Nc1ccccc1NS(=O)(=O)c1cccs1`, 34.4%.
As to `Cc1c(C)c2c(OCC(=O)N[C@@H](C(=O)O)c3ccccc3)cc3c(c2oc1=O)CCC(C)(C)O3`, the inhibition was 46.1% (active).
Turning to `COc1ccc(/C=C/C(=O)c2ccc(NS(=O)(=O)c3ccc(C)cc3)cc2)cc1O`, the inhibition is 54.9% (active).
Under `CC(=O)Nc1ccc(S(=O)(=O)Nc2nc(-c3ccc(C(C)(C)C)cc3)cs2)cc1` stands 67.6% (active).
Consider `Cc1cccc(OCC(=O)Nc2ccc(C(=O)O)cc2NC(=O)COc2cccc(C)c2)c1`, for which the inhibition was 44.8% (active).
Next, `CCc1ccc(N2CC(C(=O)Nc3ccc(S(=O)(=O)Nc4nccs4)cc3)CC2=O)cc1` (stereo not drawn): 42% (active).
Take `N#Cc1ccccc1CN1C(=O)S/C(=C/c2cccn2-c2cccc(C(=O)O)c2)C1=O`: the inhibition was 63.3% (active).
As to `Cc1oc2c(F)c(F)c(F)c(F)c2c1S(=O)(=O)Nc1cccc(C(F)(F)F)c1`, the inhibition is 44.5% (active).
Next, `COc1ccc(C(N)c2csc(NC(=O)Nc3cccc(C(F)(F)F)c3)n2)cc1` (stereo not drawn): 25.6%.
Next, `COc1ccc(NS(=O)(=O)c2cc(C(=O)Nc3ccccc3C(=O)O)ccc2C)cc1`: 52% (active); `Cc1ccc(Nc2nc(CSc3nnnn3-c3ccccc3)cc(=O)[nH]2)cc1`: 50.7% (active).
Next, `COc1ccc2[nH]c3c(C)c4cc[n+](C)cc4c(C)c3c2c1`: 47.5% (active).
As to `O=C(N/N=C/c1cccnc1)c1cc2ccccc2cc1O`, the inhibition is 9.03%.
Under `CC(C)c1ccc(Nc2nnc(SCC(=O)c3nnc(-c4ccccc4)o3)s2)cc1` stands 56.2% (active); under `CCOc1cc(C)ccc1OCc1nnc(SCC(=O)Nc2cccc(C(=O)O)c2)n1-c1ccccc1`, 41.2% (active).
Take `Cc1ccc(S(=O)(=O)N2[C@@H](c3cccc4ccccc34)C(C(=O)O)=C[C@H]2C(C)(C)C)cc1`: the inhibition is 50.3% (active).
Under `COc1ccc(-c2cc(C(=O)NC(Cc3c[nH]c4ccccc34)C(=O)O)c(C)o2)cc1OC` (stereo not drawn) stands 61.4% (active); under `Cc1ccc(C(=O)O)cc1-c1ccc(/C=C2\SC(=O)N(CC(=O)Nc3ccc4c(c3)OCO4)C2=O)o1`, 85.1% (active); under `Cc1ccc(SC(CC(=O)c2ccc(C(C)(C)C)cc2)C(=O)O)cc1` (stereo not drawn), 44.7% (active).
Under `CCSc1nsc(NC(=O)Nc2cccc(C(C)=O)c2)n1` stands 26.3%; under `NC(c1ccccc1)c1csc(NC(=O)Nc2cccc(C(F)(F)F)c2)n1` (stereo not drawn), 59.1% (active).
As to `CCOc1ccc(-n2c(O)c(/C=N/Nc3nnc(C)c(=O)[nH]3)c3ccccc3c2=O)cc1`, the inhibition was 52.6% (active).
As to `Cc1ccc(CNC(=O)C2CCN(S(=O)(=O)c3ccc4nc5c(c(C(=O)O)c4c3)CC(C)CC5)CC2)cc1` (stereo not drawn), the inhibition is 36.4% (active).
Next, `O=[N+]([O-])c1cc(Br)c(O)c(/C=N/Nc2nc3ccccc3s2)c1`: 94.7% (active); `Cc1ccc2nc(N3C(=O)C(O)=C(C(=O)c4ccco4)C3c3cccc(O)c3)sc2c1` (stereo not drawn): 73.8% (active).
In the case of `Cc1ccc2cc(/C=N/Nc3ccc(C(=O)O)cc3)c(Cl)nc2c1`, the inhibition is 46.6% (active).
With `O=C(Nc1ccc(S(=O)(=O)Nc2nccs2)cc1)c1cc(-c2ccncc2)nc2ccccc12`, the inhibition is 65.2% (active).
Next, `Cc1ccccc1-n1c(SCC(=O)Nc2cccc3ccccc23)nc(O)cc1=O`: 14.2%; `O=C1CC(c2ccccc2)=NN1c1ccc([N+](=O)[O-])cc1`: 23.7%; `CC(C)(C)C1C/C(=C/c2ccco2)C(=O)/C(=C/c2ccco2)C1` (stereo not drawn): 44.2% (active).
Turning to `Cc1ccc(N=C2NC(=O)/C(=C/C=C/c3ccco3)S2)cc1C`, the inhibition is 48.9% (active).
Next, `O=C1c2cccc3cccc(c23)C(=O)N1CCCCCc1n[nH]c(=S)o1`: 26.9%; `CC(=N\NC(=O)c1cc(Br)ccc1O)/C(=N/O)C(=O)Nc1ccccc1`: 12.1%.
Under `O=C(COc1ccc([N+](=O)[O-])cc1)Nc1cccc(C(=O)Nc2ccccc2C(=O)O)c1` stands 62.4% (active); under `Cc1cc(C(=O)N/N=C/c2ccc(O)c([N+](=O)[O-])c2)c(C)n1-c1ccc(F)cc1`, 42.6% (active); under `Cc1ccc(-c2nn(-c3ccccc3)cc2/C=C2\SC(=S)N(CCCCCC(=O)O)C2=O)o1`, 56% (active).
As for `N#Cc1c(-c2ccccc2)cc(-c2ccccc2)nc1SCC(=O)O`, the inhibition is 44.6% (active).
Under `Cc1ccc(C)c(Cn2nnc3c(=O)[nH]c(C(=O)Nc4ccc(F)cc4)nc32)c1` stands 43.2% (active).
As to `Cc1cc(F)ccc1S(=O)(=O)Nc1ncnc2scc(-c3ccc(F)cc3)c12`, the inhibition was 70.8% (active).
In the case of `CC(C)c1nc(SCC(=O)Nc2cccc(C(=O)O)c2)c2c3c(sc2n1)CCCC3`, the inhibition is 61.1% (active).
Next, `O=C1Oc2ccccc2C(=O)/C1=C/c1ccccc1O`: 39% (active).
Under `CCn1cc(C(=O)NCC2COc3ccccc3O2)c2cc(OC)c(OC)cc2c1=O` (stereo not drawn) stands 3.06%; under `COc1cc2ccccc2cc1C(=O)Nc1ccc(S(=O)(=O)Nc2cc(C)on2)cc1`, 58.8% (active).
